Shiga toxin inh: blocks Shiga toxin action in Vero cells; 290,000 compounds, 9.2% hits; Vero cells, Shiga toxin protein synthesis inhibition reporter; inhibition, % at 38.7 µM; in the data active means inhibition mostly above about 28%, no sharp cut-off; inactive means mostly below about 43%; further: 0% is about no effect
Cycloheximide cs: counter-screen for Shiga toxin inhibitors: cycloheximide protein synthesis inhibition. max response, %. cell reporter, cycloheximide protein synthesis inhibition counterscreen. 300,000 compounds, 12% hits. AID 2314; in the data active means max response mostly above about 13%, no sharp cut-off; inactive means mostly below about 14%; further: read at 38.3 µM for the half of the compounds with a filed dose; 0% is about no effect
NS1 function inh: inhibitors of influenza NS1 protein function; Potency, µM (highest dose often 46.1 µM), without a hit: at the top dose activity, positive = more growth; 270,000 compounds, 0.4% hits; AID 2326; further: potency means the concentration at half of the fitted maximal effect; actives are rising curves; nearly all actives have a fitted effect of over 50% in size
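In this qHTS, NS1 from influenza A is expressed in budding yeast, where it slows growth. Cells are switched from glucose to 2% galactose medium (pH 6.0, -URA), treated with compound, and growth recovery is read at OD600.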
SARS PLpro yeast: blocks SARS-CoV papain-like protease in a yeast assay; Potency, µM (titrated, usually from 32.9 µM), inactives show top-dose activity, positive = growth rescue, most hits filed as activators; 330,000 compounds, 0.19% hits; S. cerevisiae expressing SARS-CoV PLpro, growth rescue; AID 485353; further: potency means the concentration at half of the fitted maximal effect; 0% is about no effect; nearly all actives have a fitted effect of over 55% in size
* = called active by the depositor; ? = inconclusive; . = no result shown; + = active, no number; [ ] = dose if it differs, or a comment. This is a sample that favours compounds with a hit; in the whole collection about 12% have one here. Unless noted, the call rests on the fitted dose curve.

SMILES	Shiga toxin inh	Cycloheximide cs	NS1 function inh	SARS PLpro yeast
CCOC(=O)N1CCN(C(=O)CCl)CC1	26	7	1%	-1%
COc1ccc(Nc2ncnc3c2c(C)c(C)n3CCCN(C)C)cc1	70*	47*	-2%	1%
COC(=O)c1ccc(NC(=O)c2ccccc2NS(C)(=O)=O)cc1	48*	24*	-3%	-2%
CCOC(=O)CC(NC(=O)Cn1nnc(-c2ccccc2)n1)c1ccc(OC)cc1 (stereo not given)	13	25*	.	0%
CCOC(=O)c1[nH]c(C)c(C(=O)O)c1C	-15	-8	-4%	-6%
COc1ccccc1C(=O)NC(=S)N1CCCc2ccccc21	164*	48*	27%	-21%
NNC(=O)c1csc(COc2cc(Cl)cc(Cl)c2)n1	-7	2	1%	-5%
COc1ccc2nc(NC(=O)CSc3nc(SC)ns3)sc2c1	72*	47*	-19%	8%
Fc1ccccc1Nc1n[nH]c(=S)s1	69*	26*	0%	5%
Cc1ccc(C)c(S(=O)(=O)N=Nc2c(O)[nH]c3ccccc23)c1	9	-3	.	0%
COc1ccc(N(C)S(=O)(=O)c2cccc(C(=O)NC3CCCCCC3)c2)cc1	3	-1	.	-1%
Brc1ccc(-c2nn3c(-c4ccncc4)nnc3s2)o1	13	2	-27%	2%
O=C(NCC1CCCO1)c1cccc2ccccc12 (stereo not given)	-6	-3	14%	3%
O=C(CNC(=O)c1ccc(Br)cc1)c1ccc(Br)cc1	27	1	19%	0%
CCn1cc(C(=O)N[C@@H](C)C(=O)NCCCN2CCOCC2)c(=O)c2cc3c(cc21)OCO3	-4	-7	11%	.
Cc1nn(C)c(-c2n[nH]c(=S)n2-c2ccccc2)c1Cl	+	10	8%	4%
COc1ccc2nc(NC(=O)CSc3nnc(C)s3)sc2c1	30	12*	13%	-2%
Oc1ccc(Br)cc1CNc1nccs1	16	-2	-6%	-4%
O=C(NC(=S)NCc1ccco1)c1ccccc1	-4	-2	2%	0%
O=C(Nc1nc(-c2ccccc2)cs1)c1ccc(=O)[nH]c1	67*	24*	.	3%
Cn1c(SCCN2CCCCC2)nnc1-c1ccccc1Br	-53	0	-1%	3%
CCOC(=O)c1ccc(N=c2ssnc2Cl)cc1	53*	23*	.	-3%
Cc1csc(NC(=O)CSc2nc(C)cs2)n1	25	17*	10%	1%
c1ccc(C2=Nc3cccnc3C(c3ccccc3)=NN2)cc1	92*	34*	.	-7%
O=C(CSc1ncccc1-c1nc2ccccc2[nH]1)N1CCc2ccccc21	26	85*	12%	-11%
SMILES	Shiga toxin inh	Cycloheximide cs	NS1 function inh	SARS PLpro yeast
O=C1C2ON(c3ccccc3)C(c3ccccc3F)C2C(=O)N1c1ccccc1 (stereo not given)	-12	0	-45%	-5%
CCOC(=O)[C@H]1[C@H]2COc3ccc(Br)cc3[C@@H]2N2C(=O)[C@H](C)NC(=O)[C@@]12C	.	.	.	1%
CSCC[C@H](NC(=O)[C@H](CO)NC(=O)[C@H](Cc1ccc(O)cc1)NC(=O)[C@@H](N)CO)C(=O)N[C@@H](CCC(=O)O)C(=O)N[C@@H](Cc1cnc[nH]1)C(=O)N[C@@H](Cc1ccccc1)C(=O)N[C@@H](CCCNC(=N)N)C(=O)N[C@@H](Cc1c[nH]c2ccccc12)C(=O)NCC(=O)N[C@@H](CCCCN)C(=O)N1CCC[C@H]1C(=O)N[C@H](C(=O)NCC(=O)N[C@@H](CCCCN)C(=O)N[C@@H](CCCCN)C(=O)N[C@@H](CCCNC(=N)N)C(=O)N[C@@H](CCCNC(=N)N)C(=O)N1CCC[C@H]1C(=O)N[C@H](C(=O)N[C@@H](CCCCN)C(=O)N[C@H](C(=O)N[C@@H](Cc1ccc(O)cc1)C(=O)N1CCC[C@H]1C(=O)N[C@@H](CC(N)=O)C(=O)NCC(=O)N[C@@H](C)C(=O)N[C@@H](CCC(=O)O)C(=O)N[C@@H](CC(=O)O)C(=O)N[C@@H](CCC(=O)O)C(=O)N[C@@H](CO)C(=O)N[C@@H](C)C(=O)N[C@@H](CCC(=O)O)C(=O)N[C@@H](C)C(=O)N[C@@H](Cc1ccccc1)C(=O)N1CCC[C@H]1C(=O)N[C@@H](CC(C)C)C(=O)N[C@@H](CCC(=O)O)C(=O)N[C@@H](Cc1ccccc1)C(=O)O)C(C)C)C(C)C)C(C)C	-5	-4	.	.
CCCc1cc(=O)n2[nH]c(-c3ccc(C)cc3)cc2n1	73*	39*	-7%	5%
COCCN(C(=O)Nc1ccc(F)cc1F)c1nc2ccccc2s1	48*	34*	5%	-3%
Cc1ccc(NC(=O)COC(=O)C2(CC(=O)NC(C)(C)C)CCCC2)cc1C	.	.	.	-14%
O=C(CN1CCCCCC1)Nc1cc([N+](=O)[O-])ccc1Cl	-15	-3	-11%	3%
O=C(N/N=C\c1cccc(Cl)c1)c1ccc(Cn2cc(Br)c([N+](=O)[O-])n2)o1	24*	8	?	?
CCNC(=O)NC(=O)COC(=O)c1ccccc1SCC(=O)NC(=O)NCC	68	63*	-63%	2%
CCOc1ccccc1-n1c(SCC(=O)Nc2ccccc2C(=O)O)nc2ccccc2c1=O	35*	36*	?	-1%
Cc1cc(C)cc(NC(=O)Nc2ccc3ccccc3n2)c1	10	-2	-5%	1%
Cc1csc(SCC(=O)Nc2cccc3nsnc23)n1	24	20*	-24%	-4%
COc1ccc(NC(=O)C/C(C)=N/NC(=O)c2cccs2)c([N+](=O)[O-])c1	120*	61*	0%	-3%
O=C(c1cc2ccccc2o1)N1CCN(S(=O)(=O)c2ccccc2)CC1	.	.	.	-6%
CC1(C)CC(=O)c2cc(N=C/C(C(=O)c3ccccc3)=C(\O)c3ccccc3)c(=O)oc2C1	185*	43*	-5%	-1%
O=C(c1cccs1)N(Cc1cccc(F)c1)C1CCS(=O)(=O)C1 (stereo not given)	23	-4	0%	1%
O=C(c1c(Cl)nc2sccn12)N(C(=O)c1c(Cl)nc2sccn12)c1ccc(Cl)cn1	187*	80*	?	2%
CC(O)Cn1cnc2c1c(=O)n(C)c(=O)n2C (stereo not given)	-11	-3	8%	2%
CN1C(=O)CC(C(=O)Nc2ccccc2F)SC1=Nc1ccc2c(c1)OCO2 (stereo not given)	-4	-2	.	-2%
CCOC(=O)c1nn(-c2ccccc2F)c(-c2ccccc2)c1C(=O)c1ccccc1	5	2	-13%	-1%
Cc1ccc(NC(=O)Cn2cc(C(=O)C3CC3)c3ccccc32)c(C)c1	36*	33*	-2%	2%
O=C(C1CC(c2ccc(F)cc2)=NO1)N1CCC2(CC1)OCCO2 (stereo not given)	71*	45*	6%	-17%
CC(=O)Nc1cccc(-c2nc3ccc(NC(C)=O)cc3[nH]2)c1	-14	-2	-2%	-8%
CN(CCc1ccccn1)C(=O)CCc1nnc(CCCc2ccccc2)o1	73*	45*	0%	0%
COCCCNC(=O)C1CCN(C(=O)c2oc3cc4sc(N(C)C)nc4cc3c2C)CC1	60*	36*	-7%	45%
SMILES	Shiga toxin inh	Cycloheximide cs	NS1 function inh	SARS PLpro yeast
O=C(NCc1ccccc1F)C1CCCN(C(=O)Nc2ccccc2)C1 (stereo not given)	7	6	0%	6%
Cc1cc(C(=O)CSc2nnnn2C)c(C)n1CCc1ccc(F)cc1	17	-2	-2%	1%
COc1ccc2nc(NC(=O)CSc3nnnn3C3CCCCC3)sc2c1	19	3	-47%	.
CCOc1ccc(NC(=S)Nc2ccc(Br)cc2Cl)cc1	16	-1	-2%	0%
CCOC(=O)c1cnc2c(OC)cccc2c1Nc1ccc2c(c1)OCCO2	28*	29*	-4%	0%
CCOc1ncccc1C(=O)Nc1ccc(F)c(F)c1	18	5	-9%	0%
CCOc1ccc(-c2cc3cc(OC)c(OC)cc3c(C)n2)cc1	20	9	.	11%
ClCc1nnc(-c2ccccc2)o1	17	11	4%	-2%
CC(=O)c1ccc(OCCCC(=O)OCC(=O)Nc2ccc3[nH]c(=O)[nH]c3c2)cc1	.	.	.	-1%
O=C(CSc1nnc(Nc2ccccc2)s1)NC1CC1	.	.	.	-1%[6.58 µM]
COc1ccc(-c2noc(-c3ccccc3-c3ccccc3)n2)cc1OC	6	4	-6%	-7%
COc1ccccc1N1CCN(Cc2cc(C)c(C)cc2O)CC1	-4	6	?	-4%
COc1ccc(Cl)cc1NC(=O)C1CCN(C(=O)C2CC(=O)N(c3ccc(C)cc3)C2)CC1 (stereo not given)	2	-3	-2%	-16%
COc1cccc(NC(=O)/C=C/c2ccco2)c1	140*	52*	.	-4%
Cc1ccc(C)c(OCc2cc(C(=O)N(C)Cc3ccccn3)no2)c1	49*	29*	-5%	-5%

Assay outcomes (PubChem BioAssay)
